Experimental findings from PubChem BioAssay (Tox21) are described below.

Structures are written as SMILES. Values without a mark were called inactive. Inconclusive results are not listed. Active and inactive are the calls of the source. Unless noted, calls come from the whole dose curve; as a rule, active = well fitted curve in the direction sought with a large enough effect in the repeat runs; inconclusive = weak or mixed curves; inactive = no such curve, though single readings can be large; an effect the other way counts as inactive or inconclusive.

Assay [1] can be described thus: qHTS assay to test for compound auto fluorescence at 535 nm (green) in HEK293 cells (AID 720680).
The nature of assay [2]: qHTS assay to test for compound auto fluorescence at 460 nm (blue) in HEK293 cell free culture (AID 720681). An outline of the steps:
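Blue fluorescence (Ex 405/Em 460 nm, triamterene-equivalent) was read immediately after pin transfer of compound or DMSO into medium (DMEM, 10% FBS) without cells.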
(In general: In qHTS, concentration-response curves come from the screen itself.)

Assay [3] in a line: qHTS assay to test for compound auto fluorescence at 535 nm (green) in HEK293 cell free culture (AID 720682). An outline of the steps:
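Compounds were pin-transferred into cell-free DMEM with 10% FBS, and green fluorescence was read at excitation 485 nm and emission 535 nm. Intensities were expressed as fluorescein-equivalent values.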

A short description of assay [4]: qHTS assay to test for compound auto fluorescence at 590 nm (red) in HEK293 cell free culture (AID 720683). An outline of the steps: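 Red-channel autofluorescence of compounds in culture medium (DMEM, 10% FBS), no cells, measured at 540/590 nm. Rose Bengal sodium is the reference fluorophore for equivalence.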
The nature of assay [5]: qHTS assay to test for compound auto fluorescence at 590 nm (red) in HepG2 cell free culture (AID 720684). An outline of the steps: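 No cells present: MEM + 10% FBS only. Compound pinned in, red label read (540/590 nm). Activity = fluorescence equivalent to Rose Bengal sodium.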
The nature of assay [6]: qHTS assay to test for compound auto fluorescence at 460 nm (blue) in HepG2 cell free culture (AID 720685). An outline of the steps:
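Cell-free plates of MEM plus 10% FBS received 23 nL compound or DMSO vehicle; blue-channel (405/460 nm) intensity scored against triamterene as reference fluorophore.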

Assay [7] can be described thus: qHTS assay to test for compound auto fluorescence at 535 nm (green) in HepG2 cell free culture (AID 720686).
The nature of assay [8]: qHTS assay to test for compound auto fluorescence at 460 nm (blue) in HepG2 cells (AID 720687). An outline of the steps:
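Blue-channel autofluorescence (Ex/Em 405/460 nm, triamterene-equivalent) was measured after 1 hr compound exposure at 37 C, 5% CO2. Cells were HepG2, plated overnight at 37 C in MEM plus 10% FBS.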

A short description of assay [9]: qHTS assay to identify small molecule antagonists of the glucocorticoid receptor (GR) signaling pathway - cell viability counter screen (AID 720693). Note: nearly all actives have a fitted effect of over 55% in size.
Assay [10] is described as follows: qHTS assay for identifying genotoxic compounds that show differential cytotoxicity against isogenic chicken DT40 cell lines with known DNA damage response pathways - wild type cell line (AID 743012). Note: nearly all actives have a fitted effect of over 60% in size. An outline of the steps: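 Cytotoxicity in repair-proficient parental chicken DT40 cells serves as the comparator for Rad54/Ku70- and Rev3-deficient lines. Cells were exposed to compounds for 40 h at 37 C/5% CO2, and ATP-based luminescence (CellTiter-Glo) measured viability.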

The nature of assay [11]: qHTS assay for identifying genotoxic compounds that show differential cytotoxicity against isogenic chicken DT40 cell lines with known DNA damage response pathways - Rev3 mutant cell line (AID 743014). Note: nearly all actives have a fitted effect of over 55% in size. Note: potency is the fitted concentration of half-maximal effect.
A short description of assay [12]: qHTS assay for identifying genotoxic compounds that show differential cytotoxicity against isogenic chicken DT40 cell lines with known DNA damage response pathways - Rad54/Ku70 mutant cell line (AID 743015). Note: nearly all actives have a fitted effect of over 60% in size.
A short description of assay [13]: qHTS assay to identify small molecule antagonists of the androgen receptor (AR) signaling pathway - cell viability counter screen (AID 743033; note: nearly all actives have a fitted effect of over 45% in size).
Assay [14] concerns the target Androgen receptor (Homo sapiens) (UniProt P10275). In words: qHTS assay to identify small molecule antagonists of the androgen receptor (AR) signaling pathway (AID 743035; active = well fitted inhibition curve with a large enough effect in the signal ratio in the repeat runs, not every such curve was filed as active; the % refers to the signal ratio). An outline of the steps:
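Steps: seed AR-UAS-bla GripTite HEK293 cells, incubate 4 h at 37C; pin in test compound, then add agonist R1881; incubate 16 h at 37C; add LiveBLAzer B/G FRET substrate, 2 h at room temperature; read fluorescence.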

For assay [15] the target is unchanged. In words: qHTS assay to identify small molecule agonists of the androgen receptor (AR) signaling pathway using the MDA cell line (AID 743040; note: nearly all actives have a fitted effect of over 20% in size). An outline of the steps: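 Stable MMTV-luciferase reporter in MDA-kb2 cells; note the promoter carries GR as well as AR response elements. 16 h compound treatment, 37C, 0% CO2; ONE-Glo luminescence endpoint.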
Assay [16] in a line: qHTS assay to identify small molecule antagonists of the androgen receptor (AR) signaling pathway using the MDA cell line - cell viability counter screen (AID 743041; note: nearly all actives have a fitted effect of over 45% in size). An outline of the steps: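 Using the breast carcinoma line MDA-kb2 AR-luc, test chemicals were co-incubated with R1881 for 16 h; CellTiter-Fluor reagent, added at 15.5 h, provided a fluorescence measure of live cells.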

Assay [17] addresses Androgen receptor (Homo sapiens) (UniProt P10275). As to the kind of experiment: qHTS assay to identify small molecule antagonists of the androgen receptor (AR) signaling pathway using the MDA cell line (AID 743042; note: nearly all actives have a fitted effect of over 55% in size). An outline of the steps:
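Antagonist mode: compounds plus R1881 agonist added to MDA-kb2 AR-luc cells, incubated 16 h at 37C. Luciferase reporter luminescence quantified, with multiplexed CellTiter-Fluor readout for cell viability.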

Assay [18] shares this target. As to the kind of experiment: qHTS assay to identify small molecule agonists of the androgen receptor (AR) signaling pathway (AID 743036; active = well fitted activation curve with a large enough effect in the signal ratio in the repeat runs, with a control signal flat, not every such curve was filed as active; the % refers to the signal ratio). An outline of the steps:
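Activation was read as beta-lactamase FRET signal from LiveBLAzer B/G substrate, added for 2 h at room temperature. Before that, GeneBLAzer AR-UAS-bla GripTite (HEK293) cells had 16 h compound exposure at 37C.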

The target in assay [19] is Glucocorticoid receptor (Homo sapiens) (UniProt P04150). As to the kind of experiment: qHTS assay to identify small molecule agonists of the glucocorticoid receptor (GR) signaling pathway (AID 720691; active = well fitted activation curve with a large enough effect in the signal ratio in the repeat runs, not every such curve was filed as active; the % refers to the signal ratio). An outline of the steps: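 Steps: seed GR-bla HeLa cells, incubate 4 h at 37 C/5% CO2; pin-transfer DMSO-dissolved compounds; incubate 18 h at 37 C; add LiveBLAzer B/G FRET substrate; after 2 h at room temperature, measure fluorescence.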
Glucocorticoid receptor (Homo sapiens), sequence (P04150 whole entry, looked up): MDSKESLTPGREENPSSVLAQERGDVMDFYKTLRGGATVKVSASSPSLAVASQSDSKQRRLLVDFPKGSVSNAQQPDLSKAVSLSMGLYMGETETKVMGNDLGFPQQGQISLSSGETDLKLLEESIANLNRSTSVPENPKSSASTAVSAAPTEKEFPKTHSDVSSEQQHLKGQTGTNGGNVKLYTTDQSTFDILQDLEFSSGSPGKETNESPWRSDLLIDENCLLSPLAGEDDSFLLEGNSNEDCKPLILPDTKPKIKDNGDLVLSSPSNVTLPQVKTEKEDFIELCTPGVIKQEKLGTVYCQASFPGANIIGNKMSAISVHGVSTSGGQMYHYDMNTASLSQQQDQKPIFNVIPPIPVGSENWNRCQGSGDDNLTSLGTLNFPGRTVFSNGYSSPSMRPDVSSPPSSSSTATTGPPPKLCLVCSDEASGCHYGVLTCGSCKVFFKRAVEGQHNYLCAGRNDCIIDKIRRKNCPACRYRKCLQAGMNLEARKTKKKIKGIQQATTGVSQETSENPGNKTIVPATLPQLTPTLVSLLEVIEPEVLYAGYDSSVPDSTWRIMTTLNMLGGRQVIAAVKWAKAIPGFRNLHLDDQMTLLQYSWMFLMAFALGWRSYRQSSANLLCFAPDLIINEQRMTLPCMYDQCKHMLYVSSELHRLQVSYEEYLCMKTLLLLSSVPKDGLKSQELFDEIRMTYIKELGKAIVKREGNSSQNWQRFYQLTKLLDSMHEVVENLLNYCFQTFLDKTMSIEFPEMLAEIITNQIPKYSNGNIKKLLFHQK

Androgen receptor (Homo sapiens), sequence (P10275 whole entry, looked up): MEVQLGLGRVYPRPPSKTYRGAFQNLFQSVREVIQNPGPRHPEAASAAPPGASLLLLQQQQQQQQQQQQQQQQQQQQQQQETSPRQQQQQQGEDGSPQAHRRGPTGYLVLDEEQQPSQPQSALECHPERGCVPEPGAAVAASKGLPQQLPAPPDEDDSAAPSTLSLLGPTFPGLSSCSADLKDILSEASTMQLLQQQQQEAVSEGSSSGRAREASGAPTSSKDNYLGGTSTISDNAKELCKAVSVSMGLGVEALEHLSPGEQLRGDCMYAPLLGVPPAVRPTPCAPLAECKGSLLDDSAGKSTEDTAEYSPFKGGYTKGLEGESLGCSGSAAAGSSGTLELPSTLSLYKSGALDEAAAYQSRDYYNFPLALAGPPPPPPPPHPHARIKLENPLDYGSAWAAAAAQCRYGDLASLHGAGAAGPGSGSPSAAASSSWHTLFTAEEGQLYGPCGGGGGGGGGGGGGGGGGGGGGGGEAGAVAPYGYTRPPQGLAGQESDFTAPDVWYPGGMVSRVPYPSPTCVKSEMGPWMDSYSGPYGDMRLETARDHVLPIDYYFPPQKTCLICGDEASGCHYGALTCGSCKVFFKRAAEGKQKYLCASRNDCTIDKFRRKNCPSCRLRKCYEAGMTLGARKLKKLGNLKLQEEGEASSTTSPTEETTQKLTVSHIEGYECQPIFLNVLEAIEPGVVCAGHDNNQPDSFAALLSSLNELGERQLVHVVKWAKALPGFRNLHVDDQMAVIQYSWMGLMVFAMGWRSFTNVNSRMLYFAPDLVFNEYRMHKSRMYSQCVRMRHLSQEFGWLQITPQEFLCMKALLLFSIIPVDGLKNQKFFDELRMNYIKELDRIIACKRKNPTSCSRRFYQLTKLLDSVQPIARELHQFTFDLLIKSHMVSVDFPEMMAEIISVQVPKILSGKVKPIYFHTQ

For `CCC(CC)CO`, the result in [1], in [2], in assay [3], in assay [4], in assay [5] and in assay [6] was inactive. Besides, the outcome in [7], in [8], in [9] and in assay [15] was inactive. Moreover, the Potency result in [10], in assay [11], in assay [12], in assay [13], in assay [14] and in assay [16] was “inactive” in each case. The Potency result in assay [17] was “inactive”.

For the compound `CC(=O)NCCCCCC(=O)O`, the compound was called inactive in assay [1], in assay [2], in [3], in [4], in assay [5] and in [6]. In addition, the call in assay [7] and in assay [8] was inactive. Besides, the Potency entry in [10], in [11], in assay [13] and in [16] was “inactive” each time.

On to `CC(CO)c1ccccc1` (centres undefined), for which the result in assay [1], in assay [2], in assay [3], in assay [4], in [5] and in assay [6] was inactive. In addition, the compound was classed as inactive in [7], in assay [8], in assay [18] and in assay [15]. Besides, the Potency result in assay [10], in assay [11], in assay [12], in assay [13], in assay [16] and in [17] was “inactive” in each case.

On to `CCCCNC1CC(C)(C)NC(C)(C)C1`, for which the compound was classed as inactive in assay [1], in assay [2], in assay [3], in assay [4], in [5] and in assay [6]. In addition, the compound was called inactive in assay [7] and in [8]. Besides, the Potency result in assay [19], in assay [10], in assay [13] and in assay [16] was “inactive” each time. Also, the Potency in [11] was 48.6 µM (active).

For `COC(=O)[C@@H]1[C@H]2C[C@H]3c4[nH]c5ccccc5c4CCN3C[C@@H]2CC[C@@H]1O`, the compound was called inactive in assay [1], in assay [2], in [3], in [4], in assay [5] and in [6]. The result in [7], in [8] and in assay [9] was inactive. For the same compound, the Potency result in assay [13] is “inactive”.

For the compound `c1ccc2c(c1)ccc1c3ccccc3ccc21`, the call in assay [1], in assay [2], in [3], in assay [4], in [5] and in assay [6] was inactive. Further, the result in [7] and in [8] was inactive. In addition, the Potency entry in assay [10], in assay [11], in [12] and in assay [13] was “inactive” in each case.

With `O=C1CCCC(=O)O1`, the result in [1], in [2], in assay [3], in [4], in assay [5] and in assay [6] was inactive. Also, the compound was called inactive in assay [7], in assay [8] and in assay [9]. Moreover, the Potency entry in assay [10], in assay [11], in assay [12], in assay [13] and in [16] was “inactive” throughout.
